Composite z-score and z-score data for 13 compounds are collected here from PubChem BioAssay.

Activity calls are given as the source filed them.

Assay [1] in a line: binders of probe aFSTL3 on microarray, primary screen, stem cell growth factor project, biochemical, small-molecule microarray, fluorescence 635/667 (AID 1064).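 Further: measures binding of the biotinylated anti-FSTL3 antibody to printed compounds.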 The following applies: higher = more signal.
Assay [2] in a line: binders from COS7 lysate, DM2A8 probe, primary screen, torsin A project, cell lysate, small-molecule microarray, fluorescence 635/667 (AID 1065). As to conditions: higher = more signal, COS7 lysate expressing mutant human TOR1A.
The nature of assay [3]: binders of probe aFGF2 on microarray, primary screen, stem cell growth factor project, biochemical, small-molecule microarray, fluorescence 635/667 (AID 1067).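 Further: measures binding of biotinylated aFGF2 protein to printed compounds on slides; z-score merges feature fluorescence and signal-to-noise across triplicate slides.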 As to conditions: higher = more signal.
Assay [4] is described as follows: binders of probe aFGF10 on microarray, primary screen, stem cell growth factor project, biochemical, small-molecule microarray, fluorescence 635/667 (AID 1071).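 Further: score merges 667 nm spot intensity and signal to noise from triplicate slides.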 The following applies: higher = more signal.
In assay [5] the target is Neurogenic locus notch homolog protein 2 (Homo sapiens) (UniProt Q04721). In words: Notch2 binders on small-molecule microarrays, primary screen, biochemical, small-molecule microarray, 635 nm fluorescence, stem cell growth factors (AID 1073). As to conditions: Notch2 binding, higher = more signal.
Assay [6] has as its target Pro-neuregulin-1, membrane-bound isoform (Homo sapiens) (UniProt Q02297). Nature of the assay: NRG1 binders on small-molecule microarrays, primary screen, psychiatric disease protein project, biochemical, small-molecule microarray, fluorescence 635/667 (AID 1075).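 Further: score combines 667 nm spot fluorescence with signal to noise.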 The following applies: NRG1 binding, 635 nm fluorescence, higher = more signal.
For assay [7], the system named is Neuregulin-1 EGF-like domain. Nature of the assay: binders of neuregulin-1 EGF-like domain, primary screen, biochemical, small-molecule microarray, 635 nm fluorescence (AID 1081).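 Further: binding of the protein to compounds printed on small-molecule microarray slides.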 The following applies: small-molecule microarray binding, higher = more signal.
A short description of assay [8]: FRG1 promoter luciferase signal modulators, primary screen, FRG1 inhibition for FSHD, cell-based, C2C12 myotubes, firefly/Renilla luciferase, luminescence (AID 1084). The following applies: higher = more signal, called active from +8 up or from −8 down.
Assay [9] in a line: binders of probe aFST on microarray, primary screen, stem cell growth factor project, biochemical, small-molecule microarray, fluorescence 635/667 (AID 1086).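 Further: score merges 667 nm fluorescence with signal-to-noise of each printed compound spot.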 The following applies: higher = more signal.
Assay [10] is described as follows: binders of probe aHhip on microarray, primary screen, stem cell growth factor project, biochemical, small-molecule microarray, fluorescence 635/667 (AID 1087).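 Further: score merges spot fluorescence at 667nm with spot signal to noise ratio.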 The following applies: higher = more signal.

Chain of Neurogenic locus notch homolog protein 2 (Homo sapiens) (Q04721 whole entry, looked up, canonical isoform): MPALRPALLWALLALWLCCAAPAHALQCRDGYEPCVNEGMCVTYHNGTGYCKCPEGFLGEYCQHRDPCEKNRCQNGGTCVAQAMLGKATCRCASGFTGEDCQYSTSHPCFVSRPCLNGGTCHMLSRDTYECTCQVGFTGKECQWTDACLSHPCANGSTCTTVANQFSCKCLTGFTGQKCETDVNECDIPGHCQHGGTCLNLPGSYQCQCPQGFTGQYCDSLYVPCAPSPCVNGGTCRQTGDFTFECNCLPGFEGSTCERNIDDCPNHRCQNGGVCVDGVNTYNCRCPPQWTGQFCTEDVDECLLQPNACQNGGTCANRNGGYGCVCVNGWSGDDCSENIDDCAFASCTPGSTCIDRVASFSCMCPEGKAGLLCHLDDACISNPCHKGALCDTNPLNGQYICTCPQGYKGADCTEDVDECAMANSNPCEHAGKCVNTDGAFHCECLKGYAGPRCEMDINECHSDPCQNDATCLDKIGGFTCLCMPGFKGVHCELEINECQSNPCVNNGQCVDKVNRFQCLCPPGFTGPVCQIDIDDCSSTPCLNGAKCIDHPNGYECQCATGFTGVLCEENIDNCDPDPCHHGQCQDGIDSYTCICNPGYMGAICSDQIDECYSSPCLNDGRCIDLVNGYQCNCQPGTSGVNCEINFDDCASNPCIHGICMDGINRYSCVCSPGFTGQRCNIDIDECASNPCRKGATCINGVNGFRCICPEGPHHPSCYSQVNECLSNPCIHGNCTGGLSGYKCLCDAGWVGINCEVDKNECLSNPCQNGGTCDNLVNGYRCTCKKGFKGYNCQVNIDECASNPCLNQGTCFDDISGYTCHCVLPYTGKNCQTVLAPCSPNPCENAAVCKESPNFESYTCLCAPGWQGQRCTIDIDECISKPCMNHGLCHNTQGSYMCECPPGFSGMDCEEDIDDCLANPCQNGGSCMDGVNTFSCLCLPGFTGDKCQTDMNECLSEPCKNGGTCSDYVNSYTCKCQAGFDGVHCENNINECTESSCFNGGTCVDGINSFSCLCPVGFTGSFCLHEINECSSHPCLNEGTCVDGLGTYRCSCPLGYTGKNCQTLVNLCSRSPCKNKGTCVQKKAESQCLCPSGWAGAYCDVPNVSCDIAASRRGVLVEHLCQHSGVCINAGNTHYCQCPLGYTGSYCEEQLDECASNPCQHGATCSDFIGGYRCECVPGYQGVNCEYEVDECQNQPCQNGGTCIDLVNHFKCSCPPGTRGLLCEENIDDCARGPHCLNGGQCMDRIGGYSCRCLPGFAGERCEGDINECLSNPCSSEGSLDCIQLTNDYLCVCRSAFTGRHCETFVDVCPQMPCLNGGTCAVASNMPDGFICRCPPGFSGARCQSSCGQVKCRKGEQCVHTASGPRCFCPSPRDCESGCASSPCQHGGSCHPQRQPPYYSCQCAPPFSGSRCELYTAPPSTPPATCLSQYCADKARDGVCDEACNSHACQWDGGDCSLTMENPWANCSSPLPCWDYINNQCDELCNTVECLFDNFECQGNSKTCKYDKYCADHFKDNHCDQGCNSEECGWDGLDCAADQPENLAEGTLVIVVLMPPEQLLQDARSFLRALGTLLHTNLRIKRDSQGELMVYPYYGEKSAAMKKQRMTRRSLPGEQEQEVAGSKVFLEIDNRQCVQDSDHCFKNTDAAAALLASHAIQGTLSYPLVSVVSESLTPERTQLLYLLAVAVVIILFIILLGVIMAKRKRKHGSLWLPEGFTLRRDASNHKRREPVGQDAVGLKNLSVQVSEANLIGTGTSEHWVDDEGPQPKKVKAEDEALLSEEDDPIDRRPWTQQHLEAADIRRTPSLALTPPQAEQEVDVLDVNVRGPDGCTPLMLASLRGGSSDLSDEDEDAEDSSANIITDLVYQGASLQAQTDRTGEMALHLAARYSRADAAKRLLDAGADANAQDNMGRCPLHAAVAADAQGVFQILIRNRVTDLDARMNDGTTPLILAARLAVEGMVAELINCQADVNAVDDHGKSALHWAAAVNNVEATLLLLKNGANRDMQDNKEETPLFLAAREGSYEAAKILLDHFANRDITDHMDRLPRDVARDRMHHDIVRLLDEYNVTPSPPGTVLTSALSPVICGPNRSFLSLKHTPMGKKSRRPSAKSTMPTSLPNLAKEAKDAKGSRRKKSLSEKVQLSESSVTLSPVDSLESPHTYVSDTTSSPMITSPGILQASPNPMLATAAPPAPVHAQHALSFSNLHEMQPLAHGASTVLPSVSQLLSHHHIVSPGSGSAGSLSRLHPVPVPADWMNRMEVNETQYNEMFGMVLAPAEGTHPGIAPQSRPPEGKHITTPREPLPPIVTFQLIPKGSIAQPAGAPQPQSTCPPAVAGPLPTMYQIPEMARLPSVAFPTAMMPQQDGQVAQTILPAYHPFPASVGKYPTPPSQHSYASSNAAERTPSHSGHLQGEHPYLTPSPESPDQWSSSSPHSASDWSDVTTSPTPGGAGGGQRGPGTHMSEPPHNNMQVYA
Chain of Pro-neuregulin-1, membrane-bound isoform (Homo sapiens) (Q02297 whole entry, looked up, the tested form may be a part, canonical isoform): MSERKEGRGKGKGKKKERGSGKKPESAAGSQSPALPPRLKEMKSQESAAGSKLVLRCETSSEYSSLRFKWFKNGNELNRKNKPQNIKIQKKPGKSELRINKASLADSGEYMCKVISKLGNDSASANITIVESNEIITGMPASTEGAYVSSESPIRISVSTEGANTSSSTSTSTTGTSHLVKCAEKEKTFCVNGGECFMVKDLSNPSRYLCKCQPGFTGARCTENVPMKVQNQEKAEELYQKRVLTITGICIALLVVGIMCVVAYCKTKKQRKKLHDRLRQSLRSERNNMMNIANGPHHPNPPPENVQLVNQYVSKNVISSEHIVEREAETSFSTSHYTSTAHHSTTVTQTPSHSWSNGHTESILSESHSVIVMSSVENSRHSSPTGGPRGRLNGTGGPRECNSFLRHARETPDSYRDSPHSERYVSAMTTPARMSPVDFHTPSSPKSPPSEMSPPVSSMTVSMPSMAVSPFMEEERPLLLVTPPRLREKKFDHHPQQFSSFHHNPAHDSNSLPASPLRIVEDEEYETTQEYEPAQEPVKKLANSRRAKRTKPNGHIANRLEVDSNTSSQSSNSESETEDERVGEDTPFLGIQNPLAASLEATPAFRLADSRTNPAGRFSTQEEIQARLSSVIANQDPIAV

With `O=C(c1ccccc1)N1Cc2ccccc2C[C@@]2(N=C(c3ccc(OCCCO)cc3)O[C@H]2c2ccccc2)C1=O`, the composite z-score in assay [1] was -0.302; in [2], 0.564; in assay [3] it was -0.0538; in [4], 0.458; in assay [5], 1.13; in assay [6] it was 1.05. Besides, the results for the composite z-score in assay [7], in [9] and in [10] were 1.21, 0.229 and 0.201, respectively. For the same compound, in assay [8], the z-score was -3.39 (inactive).
With `COC(=O)c1ccc(OC)c(/C=C\CC(OC(=O)c2ccncc2)c2ccccc2)c1` (stereo not given), the composite z-score is -0.273 in [1]; 0.285 in [2]; -0.107 in [3]; 0.257 in assay [4]; 0.481 in assay [5]; -0.106 in assay [6]. Besides, the composite z-score in assay [7] was -0.0115; in assay [9], 0.0754; in assay [10] it was 0.0514. Besides, the z-score in assay [8] was -1.97 (inactive).
As for `Cc1ccc(S(=O)(=O)N2[C@@H](c3ccccc3)C(C(=O)O)=C[C@H]2C(C)(C)C)cc1`, the composite z-score in [1] is -0.316; in assay [2], 1.81; in assay [3] it was 0.0103; in [4] it was 0.611; in assay [5], 1.45; in assay [6], 1.37. Further, the figures for the composite z-score in assay [7], in assay [9] and in [10] were 1.23, 0.736 and -0.156, respectively. Besides, the z-score in assay [8] is -1.84 (inactive).
As for `O=C1C2C=CC(C(O)C(c3ccccc3)c3ccccc3)N(Nc3ccccc3F)C2C(=O)N1c1ccccc1` (stereo not given), the composite z-score in [1] is -0.117; in assay [2] it was 0.975; in [3], 0.11; in [4], 1.03; in assay [5], 1.63; in assay [6] it was 1.76. Also, the composite z-score in assay [7] is 1.32; in assay [9], 1.5; in assay [10], -0.121. For the same compound, the z-score in assay [8] is -0.243 (inactive).
For `CC[C@@H](O[Si](C#C[Si](C(C)C)(C(C)C)C(C)C)(C(C)C)C(C)C)c1cn([C@H](CO)Cc2ccccc2)nn1`, the composite z-score in assay [1] was -0.48; in [2] it was 0.111; in [3] it was -0.187; in assay [4], 0.686; in [5], 0.929; in assay [6] it was 0.0252. Further, the composite z-score in assay [7] was 0.846; in assay [9], 0.547; in assay [10] it was -0.0994. Besides, the z-score in [8] was 0.355 (inactive).
In the case of `CC1CC/C=C\[C@H]2OC34C=CCN(CCN5CCOCC5)C(=O)[C@H]3N(C(CO)C(C)C)C(=O)[C@@H]4C2C(=O)O1` (stereo not given in full), the composite z-score in assay [1] is -0.0695; in assay [2] it was 0.949; in assay [3] it was -0.133; in [4] it was -0.528; in assay [5] it was -0.916; in assay [6] it was 1.77. Further, the composite z-score in [7] is 0.907; in assay [9], -0.249; in assay [10] it was -0.069. In addition, the z-score in assay [8] is -0.363 (inactive).
In the case of `O=C1C[C@@](C(=O)NCC(F)(F)F)(c2ccc([N+](=O)[O-])cc2)[C@@H](c2ccc(CO)cc2I)N1CC12CC3CC(CC(C3)C1)C2`, the composite z-score in assay [1] is -0.405; in assay [2], -0.0271; in assay [3], -0.106; in assay [4], 0.121; in assay [5], 0.729; in [6], 1.01. The values for the composite z-score in assay [7], in assay [9] and in assay [10] were 1.23, 1.08 and -0.239, respectively. Also, in [8], the z-score was -2.99 (inactive).
For `COC(=O)[C@@]1(Cc2ccc(F)cc2)[C@H]2c3cc(C(=O)N4CCCC4)n(CCSCCO)c3C[C@H]2CN1C(=O)c1ccccc1`, the composite z-score in assay [1] was 0.349; in assay [2], -0.366; in assay [3], 0.157; in assay [4] it was 0.359; in assay [5], 1.53; in assay [6] it was 1.82. Further, the composite z-score in [7] was 1.32; in assay [9], 1.21; in assay [10], -0.174. In addition, the z-score in assay [8] was -0.0476 (inactive).
As for `COC(=O)[C@H]1N=C(c2ccc(OCCCO)cc2)O[C@H]1c1ccccc1N=[N+]=[N-]`, the composite z-score in assay [1] was 1.6; in assay [2] it was 0.707; in assay [3], 0.184; in assay [4], 0.48; in [5], 1.01; in assay [6], 0.544. In addition, the figures for the composite z-score in [7], in assay [9] and in assay [10] were 1.21, 1.04 and -0.0994, respectively. Further, the z-score in [8] was 4.9 (inactive).
As to `COc1ccc(C(=O)Nc2ccc(CN3C(=O)[C@]4(O[C@H](CC(=O)N(CCO)Cc5ccccc5)[C@@H]([Si](C)(C)c5ccc(OC)cc5)[C@@H]4C)c4ccccc43)cc2)cc1`, the composite z-score is -0.284 in assay [1]; 1.22 in [2]; -0.0858 in assay [3]; 0.792 in assay [4]; 0.271 in assay [5]; 0.74 in assay [6]. For the same compound, the figures for the composite z-score in assay [7], in assay [9] and in [10] were 1.26, 0.276 and -0.0994, respectively. In addition, in [8], the z-score is -0.228 (inactive).
Take `COc1ccc(C(O)C2C=CC3C(=O)N(C)C(=O)C3N2Nc2ccccc2)cc1` (stereo not given): the composite z-score in assay [1] is 0.402; in assay [2] it was 0.467; in assay [3] it was 0.042; in [4], 0.701; in assay [5], 1.7; in assay [6] it was 2.03. The composite z-score was 1.27 in assay [7], 0.791 in assay [9] and -0.271 in [10]. Further, in assay [8], the z-score is 1.71 (inactive).
Regarding `COC(=O)[C@@]1(Cc2ccccc2)[C@H]2c3cc(C(=O)N(C)C)n(CCF)c3C[C@H]2CN1C(=O)c1ccccc1`, the composite z-score in assay [1] worked out at 1.57; in [2], 2.12; in [3], 0.181; in [4], 0.103; in [5], 1.31; in assay [6], 2.17. For the same compound, the figures for the composite z-score in [7], in [9] and in assay [10] were 0.592, 0.974 and -0.0296, respectively. The z-score in assay [8] is 1.52 (inactive).
Take `O=C1C2C=CC(C(O)C3CCCCC3)N(Nc3ccccc3F)C2C(=O)N1c1ccccc1` (stereo not given): the composite z-score in assay [1] was 0.967; in [2], 0.619; in [3], 0.257; in [4] it was 0.682; in assay [5] it was 1.66; in [6], 1.93. The composite z-score in [7] is 1.31; in [9], 1.55; in assay [10], -0.0617. For the same compound, the z-score in [8] was -0.227 (inactive).
